An excerpt weighted towards active compounds, which were near 2.1% of everything screened.
S1P2 blocker – antagonists of human S1P2 receptor; O95136; cell-based S1P2 antagonist assay, inhibition at 5 uM; inhibition, % at 5 µM; hit rate 0.21% among 97,000; AID 736; in the data active = inhibition above about 45%;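 also: CRE beta-lactamase reporter cells expressing human S1P2 stimulated with S1P; 0% = agonist at EC80 alone and 100% = agonist plus reference antagonist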
GALR2 ag – activates the human galanin receptor 2 | O43603 | GALR2-expressing cells, agonist activation read-out | activation, % (concentration not given with the values) | hit rate 0.48% among 140,000; in the data active = activation above about 5%, passing the limit was not always enough;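 also: 0% = vehicle buffer wells and 100% = reference agonist at full effect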
Target sequence (O43603 whole entry, looked up): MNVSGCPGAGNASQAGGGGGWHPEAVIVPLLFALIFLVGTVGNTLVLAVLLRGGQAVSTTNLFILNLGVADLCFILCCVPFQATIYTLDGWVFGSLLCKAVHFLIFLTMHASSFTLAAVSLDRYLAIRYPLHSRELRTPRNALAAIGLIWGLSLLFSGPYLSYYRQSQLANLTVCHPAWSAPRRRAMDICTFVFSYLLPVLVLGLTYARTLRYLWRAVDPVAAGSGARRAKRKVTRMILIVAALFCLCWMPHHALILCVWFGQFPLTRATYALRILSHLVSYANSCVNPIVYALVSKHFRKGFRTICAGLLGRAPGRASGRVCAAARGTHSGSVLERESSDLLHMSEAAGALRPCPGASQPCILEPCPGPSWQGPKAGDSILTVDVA
GALR2 blocker – antagonists of human galanin receptor 2 (GALR2) | GALR2-expressing cells, antagonist mode | inhibition, % at 4 µM | hit rate 0.39% among 140,000 | AID 828; in the data active = inhibition above about 27%;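 also: cells stimulated with galanin 1-16 at roughly its EC80; 0% = agonist challenge control and 100% = basal control without agonist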
DAT uptake mod – human DAT dopamine uptake with cocaine, either direction. hit rate 1.3% among 110,000. B-score at 10 µM. LLC-PK1 hDAT cells, [14C]-dopamine uptake with cocaine IC80; actives deviate in either direction. Q01959;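 active = Z score or B-score, a plate-position-corrected score, falls beyond the plate's 99.7% confidence bounds, in either direction; inactive = both scores lie inside the 99.7% bounds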;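 also: scored against the spread of the other compound wells on the same plate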
S1P2 agonist – activates the human S1P2 receptor; O95136; S1P2-expressing cell line, agonist reporter read-out; activation, % at 4.5 µM; hit rate 0.46% among 97,000; AID 729; in the data active = activation above about 16%;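 also: 0% = vehicle low control and 100% = maximal reference agonist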
GALR2 ag confirm – confirmation of human galanin receptor 2 (GALR2) agonists; hit rate 10% among 460; activation, % at 5.6 µM; GALR2-expressing cells, agonist activation; shares compounds with GALR2 ag; in the data active = activation above about 8.4%;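 also: 0% = buffer-only vehicle wells and 100% = full reference agonist response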
BLA act counter – counter-screen for GALR2 agonists: beta-lactamase reporter activators. shares compounds with GALR2 ag. CHO NFAT-bla reporter, beta-lactamase FRET activation. activation, % at 5.6 µM. hit rate 10% among 460;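 active = activation above the screen-wide mean activation plus 3 SD, cut at about 8% in these data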;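 also: 0% = DMSO with PBS wells and 100% = thapsigargin positive control wells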
* marks the source's active call; other numbers are inactive results; / = no result given.

SMILES	S1P2 blocker	GALR2 ag	GALR2 blocker	DAT uptake mod	S1P2 agonist	GALR2 ag confirm	BLA act counter
CC[C@@H](NS(=O)(=O)c1ccc(C)cc1)C(=O)Oc1ccc2c3c(c(=O)oc2c1)CCC3	/	0.6	-27.2	/	/	/	/
COc1ccc(C2NC(=S)N3C(c4ccc(OC)cc4)NC(=S)N23)cc1 (configuration not stated)	-7.7	-2.1	1.7	0.0378	-5.4	/	/
N#C/C(=C\c1c(N2CCCCC2)nc2ccccn2c1=O)C(=O)NC1CCS(=O)(=O)C1 (configuration not stated)	/	12.6*	-5.5	/	/	-0.3	-0.1
CCC(=O)Nc1ccc(Nc2nc(C)c([N+](=O)[O-])c(Nc3ccc(NC(=O)CC)cc3)n2)cc1	/	2.5	2.8	/	/	/	/
CC(=O)NC(CCS(C)(=O)=O)C(=O)Nc1ccc(C)c(F)c1 (configuration not stated)	-2.2	-2.2	-1.3	0.314	-7.1	/	/
Cc1ccc(C(C)C)cc1OCC(=O)N/N=C/c1ccc2c(c1)OCCO2	/	-2.1	-4.6	/	/	/	/
CCOC(=O)c1cnc(-n2nc(C)cc2C)nc1NC	11.3	-1.1	2.2	0.362	-6.4	/	/
O=C(/C=C/c1ccco1)Nc1sc2c(c1C(=O)O)CCC2	23.2	-1.0	-0.2	-0.178	0.8	/	/
NS(=O)(=O)c1ccc(CCNc2nc3c(-c4cccc(F)c4)nnn3c3ccccc23)cc1	/	11.1*	18.0	/	/	2.8	2.1
O=C(Nc1ccncc1)c1ccc2c(c1)C(=O)N(C1CCCCC1)C2=O	-4.6	35.7*	-3.5	-0.587	-3.6	-0.8	-2.6
COCCn1c(=NC(=O)c2nc3ccccc3s2)sc2cc(S(C)(=O)=O)ccc21	/	0.0	-0.9	/	/	/	/
CCN(CC)c1ccc2c(c1)oc(=O)c1c(Cl)cc(=O)oc12	19.2	20.1*	-2.4	-0.392	14.0	6.3	11.5*
Cn1nnnc1SCC(=O)NCCCc1ccccc1	23.9	11.5*	-4.1	0.648	-8.6	-0.4	-1.9
O=C(Cn1c(COc2ccccc2)nc2ccccc21)Nc1cc(Cl)ccc1Cl	/	10.1*	1.3	/	/	3.7	5.4
CC(=O)NCN1CCN(CNC(C)=O)CC1	12.8	11.1	5.7	-0.638	-3.9	-0.3	-2.0
COc1cc2nc(/C=C/c3cc(OC)c(OC)c(OC)c3)sc2cc1SC	/	14.1*	-4.2	/	/	5.8	9.0*
CC1(C)Cc2c(C#N)c(N3CCCC3)nc(-c3ccco3)c2CO1	-35.6	10.6	-9.1	0.579	8.8	2.1	4.0
CC1=CC(C)(C)N(C(=O)CSc2nnc(N)s2)c2cc(C)c(C)cc21	-14.2	42.7*	-9.6	-0.8	0.4	-0.5	-0.6
S=C1NC(c2ccccc2)N2C(=S)NC(c3ccccc3)N12 (configuration not stated)	-14.8	12.3*	-3.7	-0.0135	-3.4	-0.3	-0.3
c1coc(CN(Cc2ccco2)c2ncnc3c2oc2ccccc23)c1	-24.0	8.9	7.7	1.15	-2.3	0.3	-2.3
CCCCCOc1ccc(CSC(=N)N)cc1[N+](=O)[O-]	13.9	1.9	-15.9	1.19	2.1	/	/
COCCCNC(=O)c1cn(CC(C)C)c(=O)c2c1c1ccccc1n2C	-5.0	19.9*	-5.5	0.175	-5.5	-0.4	-2.8
O=C(/C=C/c1ccco1)Nc1cc(Cl)ccc1C(=O)O	/	12.0*	-7.7	/	/	-1.0	-2.4
CC(C)N1C(=O)S/C(=C/c2ccc3c(c2)n(C)c(=O)n3C)C1=O	-4.9	96.9*	3.1	0.128	0.1	-0.2	0.8
Cc1cc(S(=O)(=O)Nc2cc(C)c(O)c(C)c2)c(C)s1	-1.9	-1.9	12.9	-0.0362	-6.0	/	/
SMILES	S1P2 blocker	GALR2 ag	GALR2 blocker	DAT uptake mod	S1P2 agonist	GALR2 ag confirm	BLA act counter
COc1ccc(NC(=O)COc2ccccc2)c(OC)c1	4.6	16.1*	2.1	-0.0215	-2.7	-0.6	-2.7
O=C(Cn1c(COc2ccccc2)nc2ccccc21)Nc1cc(Cl)cc(Cl)c1	/	1.9	-6.4	/	/	/	/
N#CC1=C(N)Oc2c(oc(CO)cc2=O)C12C(=O)Nc1ccc(Cl)cc12 (configuration not stated)	/	-2.3	5.9	-1.42	/	/	/
COC(=O)c1cn(NC(=O)c2cccc(F)c2)c(=O)c2ccccc12	1.8	18.4*	2.0	-0.713	-3.0	-1.4	-0.9
Cc1ccc(S(=O)(=O)C(C#N)c2nc3ccccc3nc2N2CC(C)OC(C)C2)cc1C (configuration not stated)	1.2	-1.3	0.2	-0.21	-7.3	/	/
COc1cc(OC)c2ccc(=O)oc2c1C(CCN1CCN(c2ccccc2)CC1)c1ccc(N(C)C)cc1 (configuration not stated)	/	/	/	0.0774	/	/	/
Cc1ccc(C(C[N+](=O)[O-])c2c(-c3ccccc3O)[nH][nH]c2=O)cc1 (configuration not stated)	/	-1.5	14.0	/	/	/	/
CCCCCC(=O)NC(=S)Nc1ccc(Cl)cn1	/	-0.2	2.0	/	/	/	/
COc1coc(C(O)CN)cc1=O (configuration not stated)	/	-2.7	3.4	/	/	/	/
CCOC(=O)n1c(SCC(N)=O)nc2ccccc21	8.3	-0.2	-7.7	1.18	-3.7	/	/
COc1cc(SC#N)ccc1N=Cc1c(C)[nH]n(-c2ccc(C)c(C)c2)c1=O	/	12.3*	8.0	/	/	4.9	4.3
COc1cc2c(cc1NC(=O)CSCC(=O)O)oc1ccccc12	/	-2.0	6.3	-0.0746	/	/	/
N#CCSc1nnc(-c2ccccc2O)n1CCc1ccccc1	15.9	-1.4	6.9	0.117	-6.5	/	/
NC(=O)C1CC(=O)N(c2ccc(OCC(=O)Nc3cccc(C(F)(F)F)c3)cc2)C1 (configuration not stated)	-26.4	8.3	-9.3	0.389	-1.8	-0.9	-0.8
CC(C)CCn1c(SCc2ccc(Cl)cc2)nc2c1c(=O)[nH]c(=O)n2C	-20.2	1.4	-7.6	0.54	-1.2	/	/
O=C(CN1C(=O)NC2(CCOc3ccccc32)C1=O)Nc1ccc2c(c1)OCCO2 (configuration not stated)	5.7	0.1	1.1	0.251	-4.9	/	/
O=C1/C(=C/c2cccnc2)CCC/C1=C\c1cccnc1	/	-1.2	22.6	/	/	/	/
COc1ccc(OC)c(Nc2nc(N)nc(CSc3nnc(N)s3)n2)c1	-30.3	16.6*	-4.2	0.0852	-9.9	-0.6	-0.7
O=S(=O)(c1cccc2ccccc12)n1nnc2ccccc21	-14.1	93.9*	-13.9	-0.394	-3.7	-0.9	-2.3
CCOc1ncccc1C(=O)OCC(=O)Nc1ccc(-c2nc3ccc(C)cc3s2)cc1	/	10.9*	-5.0	/	/	7.0	-0.9
Cc1ccnc(NC(=O)CCC(=O)N(CC(=O)NCc2ccccc2)c2ccc3c(c2)OCO3)c1	-27.8	-1.8	3.7	0.281	-4.5	/	/
CCOC(=O)N1CCN(C(=O)c2ccc3c(=O)n(CCc4ccccc4)c(=S)[nH]c3c2)CC1	6.8	10.8	-11.6	-0.23	-3.7	0.3	0.1
COC(=O)CCC(=O)Nc1nnc(C(F)(F)F)s1	-6.1	144.5*	-4.1	0.554	-2.5	-0.9	-1.1
Cc1nc(SCC(=O)N(C)Cc2ccco2)c2c(C)c(C)sc2n1	-23.2	11.1	-0.9	0.887	2.9	-0.4	0.2
COc1ccc(Nc2nc(N)nc(CSc3nnc(C)s3)n2)cc1	-28.9	0.1	-11.2	1.22	-1.7	/	/
COC(=O)/C(=C/Nc1ccc(O)cc1)[N+](=O)[O-]	-10.1	9.6	3.7	0.131	-1.2	-1.2	-3.7
